# Screening results from PubChem.
# This is a sample that favours compounds with a hit; in the whole collection about 4.1% have one here.
# ssDAF12 agonist = S. stercoralis DAF-12 activation, primary screen; HEK293 ssDAF-12/GRIP1 lit1-tk-luc reporter, luminescence; % of 3 µM dafachronic acid response; activation, % at 6.8 µM; hit rate 1% among 370,000;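 active = activation above the mean over all tested compounds plus 3 SD, cut at about 0.9% in these data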;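 also: 0% = DMSO-only wells and 100% = 3 µM delta7-dafachronic acid wells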
# DAX1 inh-1 = inhibits human nuclear receptor DAX1. P51843. HEK293 Gal4-DAX1 luciferase reporter, luminescence. inhibition, % at 6.75 µM. hit rate 0.99% among 340,000. AID 504766;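 active = inhibition above the mean over all tested compounds plus 3 SD, cut at about 4.2% in these data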;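 also: 0% = DAX1-transfected cells with DMSO and 100% = empty-vector control cells with DMSO; inhibition shows as a rise in luminescence from relieved DAX1 repression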
# Target sequence (P51843 207-470 limits assumed): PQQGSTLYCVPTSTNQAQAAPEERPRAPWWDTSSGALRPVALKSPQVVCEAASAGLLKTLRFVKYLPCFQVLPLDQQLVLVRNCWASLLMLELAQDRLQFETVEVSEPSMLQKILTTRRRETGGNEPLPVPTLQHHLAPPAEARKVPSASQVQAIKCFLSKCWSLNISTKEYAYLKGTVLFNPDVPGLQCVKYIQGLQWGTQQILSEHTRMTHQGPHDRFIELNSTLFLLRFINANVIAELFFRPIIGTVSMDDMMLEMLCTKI
# hgDAF-12 ag = hgDAF-12 agonism, primary luciferase screen | HEK293 GAL4-hgDAF12 UAS-luciferase reporter, agonist luminescence; normalized to butyrate control | activation, % at 6.8 µM | hit rate 1.8% among 370,000 | AID 687014;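 active = activation above a cutoff set at the mean of all screened compounds plus 3 SD, cut at about 10% in these data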;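 also: 0% = DMSO wells and 100% = sodium butyrate wells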
# DAX1 inh-2 = DAX1 (NR0B1) inhibition, primary screen; HEK293T StAR-luciferase reporter, SF-1/DAX-1 repression relief; inhibition, % at 6.8 µM; hit rate 1.1% among 370,000; AID 652010;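 active = inhibition above the mean over all tested compounds plus 3 SD, cut at about 3.6% in these data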;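 also: 0% = DAX-1 cells with DMSO and 100% = cells lacking DAX-1 with DMSO; higher inhibition means more luminescence from relief of DAX-1 repression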
# hcDAF12 agonist = activators of H. contortus DAF-12 nuclear receptor; HEK293 hcDAF-12 lit1-tk-luc reporter, luminescence; 0% DMSO, 100% Δ7-dafachronic acid; activation, % at 6.8 µM; hit rate 1.4% among 370,000; AID 652067;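 active = activation above the mean of all tested compounds plus 3 SD, cut at about 5.5% in these data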;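 also: 100% = response to 3 µM Δ7-dafachronic acid high control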
# Starred values were filed as active, the others as inactive; . = not tested or not shown.
SMILES,ssDAF12 agonist,DAX1 inh-1,hgDAF-12 ag,DAX1 inh-2,hcDAF12 agonist
NS(=O)(=O)c1cccc(NC(=O)c2cc3ccccc3o2)c1,-1,1,5,3,-1
C=C(C)C1(O)OC(=O)C=C1OC (stereo unspecified),0,4,0,2,6.5*
O=C(Cn1c2[n+](c3ccc(C(F)(F)F)cc31)CCCCC2)Nc1ccccc1,0,0,-1,0,5.9*
CC(=O)CC[C@@H]1CC[C@]2(CCCN(C(=O)c3ccco3)C2)O1,0,.,0,0,0
COC(=O)[C@]12C[C@H](CC(=O)NCCc3ccccc3OC)C(=O)N(Cc3cccc4ccccc34)C1=C[C@H](COCc1ccccc1)O[C@@H]2C,-1,.,-2,-1,-3
CCN(C(=O)Cn1c([N+](=O)[O-])cnc1C)c1ccccc1,1.5*,0,-2,1,1
O=C(O)c1oc2ccc(Br)cc2c1-n1cccc1,-1,7.0*,0,0,1
Fc1c(F)c(F)c(N/N=C/c2c[nH]c3ccccc23)c(F)c1F,-1,0,-2,0,6.3*
CCN1CCCCC(NC(=O)c2ccc(F)cc2)C1=O (stereo unspecified),-1,.,1,1,0
Cc1ccccc1NC(=O)Nc1cc(-c2ccccc2)nn1C,-1,6.6*,1,0,1
COc1cc2c3c(c1)c(N=NC(N)=S)c(O)n3C(C)(C)C=C2C,0,7.1*,0,0,-1
CCOC(=O)NC1(NC(C)C)Oc2ccccc2O1,-1,1,-1,1,2
CCc1ccc(C(=O)Nc2ccc3c(c2)n(C)c(=O)n3C)cc1,-1,5.9*,2,0,-1
COCCNC(=O)CN(CCc1ccccc1)S(=O)(=O)c1ccc(Br)cc1,-1,1,-1,0,-1
O=C(NCCc1ccccc1)OCc1cn(-c2ccccc2Cl)nn1,-2,.,1,1,-3
C=C(C)C(COc1c2occc2cc2ccc(=O)oc12)OC(C)(C)C(O)COc1c2occc2cc2ccc(=O)oc12 (stereo unspecified),-1,-2,-1,0,0
CCCCC(=O)N[C@H]1CC[C@@]23CCCN2C(=O)CCC[C@H]3[C@H]1C,-2,.,2,.,0
Cc1cc(C)nc(N/C(=N\S(=O)(=O)Cc2ccccc2)Nc2ccccc2Br)n1,0,4.4*,3,1,1
O=C1OCc2cc(NC(=O)C3CCCO3)ccc21 (stereo unspecified),-1,-1,4,0,5.8*
Cc1nc(CN(C)C(=O)c2cc(COc3c(F)cccc3F)on2)cs1,-1,2,-5,0,0
COC(=O)c1ccc(-c2nc3cc(Cl)c(N)cc3s2)cc1,1,1,11*,2,3
Nc1nc(N)c(N=O)c(OCC2CCCCC2)n1,0,2,12*,3,0
CCCn1c(C)cc(C(=O)Cn2nnc3ccccc3c2=O)c1C,0,1,12*,3,3
CC(=O)N1CCCN(C(=O)c2ccc3nc(Cc4ccccc4F)oc3c2)CC1,-1,2,0,-1,-2
Clc1ccc(-n2nnnc2CN2CCOCC2)cc1,-1,6.0*,-1,-1,0
SMILES,ssDAF12 agonist,DAX1 inh-1,hgDAF-12 ag,DAX1 inh-2,hcDAF12 agonist
Cc1ccc(C(=O)n2ccc3ccc(-c4ccc5ccn(Cc6ccc(C#N)cc6)c5c4)cc32)cc1,-1,.,0,-1,1
CC(=O)N/N=C\c1ccccc1OC/C=C/c1ccccc1,-1,1,5,2,-1
Cc1cc(OCCCC(=O)Nc2cccc(-n3cnnn3)c2)ccc1Cl,-1,0,-3,-1,-5
O=C(COC(=O)CCSc1ccccc1)Nc1cc(F)ccc1F,-1,1,3,1,1
CCOC(=O)NC1(NCC(C)C)Oc2ccccc2O1,-1,4.4*,-1,0,0
O=C(Nc1cccc([N+](=O)[O-])c1)c1cnccn1,-1,-1,-2,0,-2
CC(C)[C@H](NC(=O)[C@H](Cc1ccccc1)NC(=O)OC(C)(C)C)C(=O)N1CCC2CCN(S(=O)(=O)c3ccccc3)CC21 (stereo partly specified),-1,.,-2,0,1
Cc1ccc(C(=O)NCc2cccs2)cc1S(=O)(=O)N1CCCCC1,1.2*,-1,0,0,-1
C/C(CC(=O)Nc1cccc(Cl)c1Cl)=N\NC(=O)c1ccccc1Br,-1,2,3,1,2
O=C(Nc1ccc(Cl)cc1)N1CCc2ccccc2C1,0,1,9,2,4
CC1CCN(c2ccc(C(=O)O)cc2NS(=O)(=O)c2ccc(C(C)(C)C)cc2)CC1,0,.,-4,-1,-2
CC(C)C1C(=O)N(Cc2cn(CC3CCCCC3)nn2)CCS(=O)(=O)N1Cc1ccc(-c2ccc(Cl)nc2)cc1 (stereo unspecified),-1,1,-2,4.4*,0
CC(OC(=O)c1cc(=O)[nH]c2ccccc12)C(=O)N1C(C)CCCC1C (stereo unspecified),-1,-1,0,1,-1
COC(=O)[C@@]1(C(C)C)N=C(c2cc(OC)c(OC)c(OC)c2)[C@]2(O1)C(=O)N(Cc1cn(Cc3ccccc3)nn1)c1ccc(F)cc12,-2,.,0,0,-3
Cc1ccn(CCC(=O)N2CCc3ccccc32)n1,0,1,0,4.1*,1
COC(=O)c1cc2c(c3c4cc(F)ccc4n(S(=O)(=O)c4cccc(C)c4)c13)C(=O)N(Cc1ccc(C(F)(F)F)cc1)C2,0,.,1,-1,2
O=C(Cn1ncc(N2CCCC2)c(Cl)c1=O)c1ccc(Cl)cc1,1.6*,4,4,2,1
CC(C)[C@H](NC(=O)c1ccccc1)C(=O)OCC(=O)NCC1CCCO1 (stereo partly specified),-1,0,2,2,-2
CCOC(=O)CSc1nnc(Cn2c(=O)sc3ccccc32)n1C,-2,5.8*,7,0,1
C/C(=N\NC(=O)c1ccc2c(c1)OCO2)c1ccc2c(c1)OCO2,-1,2,4,0,0
COc1ccccc1CCC(=O)OCC(=O)NC1CCCC1,-1,-1,-2,3.7*,0
COc1ccc(N2C(=O)/C(=C/c3ccc([N+](=O)[O-])cc3)C=C2c2ccccc2)cc1,1.2*,1,0,1,-2
N#Cc1ccsc1NC(=O)C1CCN(S(=O)(=O)c2cccs2)CC1,-1,0,1,-1,-2
CCc1ccc(Nc2ncc3c(n2)CC(C)(C)CC3=O)cc1,-1,7.1*,7,1,2
CN(CCOC(=O)c1cccs1)C1CN(Cc2cn(Cc3ccccc3Cl)nn2)S(=O)(=O)C1 (stereo unspecified),-1,.,5,1,1
